# Screens as filed in PubChem.
# IL-1B inflam inh: blocks inflammasome-driven IL-1 beta release. AID 743279. activity change, % at 57.5 µM. THP-1 LPS/ATP IL-1B secretion, AlphaLISA, 16 h; active compounds read low. 360,000 tested, 4.7% active; in the data active = activity change below about -50%; inconclusive = mostly about -30% to -49%
#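 THP-1 cells pretreated 1 hr with compounds (up to 57.5 uM final), then stimulated with LPS (250 ng/mL final) plus ATP (1.25 mM final); secreted IL-1B measured by AlphaLISA after 16 hr, decreased signal indicating inhibition.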
# TDP1 inh: inhibitors of human tyrosyl-DNA phosphodiesterase TDP1; Q9NUW8; recombinant TDP1, AlphaScreen DNA substrate cleavage; Potency, µM (series often up to 130 µM), most hits filed as inhibitors; 350,000 tested, 0.28% active; also: nearly all actives have a fitted effect of over 40% in size
# Target sequence (Q9NUW8 whole entry, looked up): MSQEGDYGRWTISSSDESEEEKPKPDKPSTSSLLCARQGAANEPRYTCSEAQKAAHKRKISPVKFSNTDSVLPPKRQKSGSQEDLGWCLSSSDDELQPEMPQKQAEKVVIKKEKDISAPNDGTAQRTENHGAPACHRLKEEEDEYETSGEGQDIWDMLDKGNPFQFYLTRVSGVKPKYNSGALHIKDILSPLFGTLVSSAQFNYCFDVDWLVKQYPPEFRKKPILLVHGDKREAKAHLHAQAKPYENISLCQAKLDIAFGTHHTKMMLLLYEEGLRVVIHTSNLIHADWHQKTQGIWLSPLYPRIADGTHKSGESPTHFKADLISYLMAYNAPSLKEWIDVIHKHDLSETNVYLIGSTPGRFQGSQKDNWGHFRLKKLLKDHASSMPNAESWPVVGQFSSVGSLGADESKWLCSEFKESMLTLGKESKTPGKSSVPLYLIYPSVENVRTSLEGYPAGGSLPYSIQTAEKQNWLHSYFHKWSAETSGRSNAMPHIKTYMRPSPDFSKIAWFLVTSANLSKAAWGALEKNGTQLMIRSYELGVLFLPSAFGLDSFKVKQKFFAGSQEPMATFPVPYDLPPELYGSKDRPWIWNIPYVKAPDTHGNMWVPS
#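 Enzyme-compound mixtures sat 15 min at room temperature, followed by a 5 min reaction with 15 nM final substrate and 10 min with AlphaScreen beads. Recombinant human Tdp1 was used at 1 nM final.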
# DT40 TDP1 no CPT: qHTS for Inhibitors of human tyrosyl-DNA phosphodiesterase 1 (TDP1): qHTS in cells in absence of CPT; 420,000 tested, 15% active; DT40 Tdp1-/- hTDP1 cells, no CPT, ATP luminescence, 48 h; Potency, µM (titrated, usually from 46.2 µM), hits mostly inhibitors; also: nearly all actives have a fitted effect of over 55% in size
#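 Growth kinetics read by CellTiter-Glo luminescence after ≥48 hr at 37 °C. Cells: DT40 Tdp1-/- stably carrying human TDP1, 400 per well, compound exposure in the absence of CPT (DMSO vehicle).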
# TGFb inhibitor: TGF-b pathway inhibition; HepG2 CAGA-GFP TGF-b/SMAD3 reporter, GFP fluorescence, 18 h; TGF-beta stimulated, 500 pg/mL final; Potency, µM (highest dose often 46.1 µM), hits mostly inhibitors; 410,000 tested, 1.2% active; also: nearly all actives have a fitted effect of over 65% in size
#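 Inhibition was scored as loss of TGF-beta-induced (500 pg/mL final, 18 hours, 37 degrees C) GFP in HEPG2 cells carrying a CAGA-GFP reporter, in DMEM with 1% FBS. Well GFP was summed per cell; Activity was normalised to unstimulated and stimulated DMSO wells, then concentration-response fitting.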
# DT40 TDP1 CPT: growth inhibition of DT40 Tdp1-/-;hTDP1 cells with camptothecin (screen for TDP1 inhibitors); chicken DT40 Tdp1-/-;hTDP1 cells + 20 nM CPT, ATP luminescence, 48 h; 420,000 tested, 12% active; Potency, µM (highest dose often 46.2 µM), usual class: inhibitors; also: nearly all actives have a fitted effect of over 55% in size
#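 Chicken DT40 Tdp1-/- cells complemented with human TDP1, 400 cells/well, exposed to compounds plus 20 nM camptothecin for at least 48 h at 37 C; viability read as ATP content by CellTiter-Glo luminescence.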
# HepG2 viability: kills HepG2 cells in TGF-b inhibitor counter-screen. HepG2 CAGA-GFP viability, ATP luminescence, 18 h. Potency, µM (top dose mostly 46.1 µM), actives largely listed as cytotoxic. 410,000 tested, 0.76% active. AID 588856
#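 CellTiter-Glo luminescence gave cytotoxicity after 18 hours at 37 degrees C. The cells were HepG2 CAGA-GFP in 1% FBS DMEM, stimulated with 500 pg/mL TGF-beta after compound addition. %Activity was normalised to no-cell wells (complete cell-killing) and DMSO (no toxicity), and curves were fitted and classified.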
# Hits are given with their value; 0 = inactive; ? = inconclusive; - = no result given; [ ] = dose if it differs, or a comment. Most compounds without a hit are left out; they make up all but 19% or so of the library. Unless noted, calls follow the shape of the dose curve; as a rule, active = well fitted curve in the direction sought with a large enough effect; inconclusive = small, poorly fitted or top-dose-only effect, or another doubt; inactive = no such curve, though single readings can be large; an effect the other way counts as inactive or inconclusive.
SMILES,IL-1B inflam inh,TDP1 inh,DT40 TDP1 no CPT,TGFb inhibitor,DT40 TDP1 CPT,HepG2 viability
CC(C)(C)c1ccc(C(=O)Nc2nnc(C3=COCCO3)o2)cc1,0,0,16µM,0,13µM,0
COc1ccc(-c2coc3cc4oc(=O)c5ccccc5c4cc23)cc1F,0,0,0.651µM,?,0.82µM,0
CC(=O)c1ccc(NC(=O)CC(C)S(=O)(=O)c2ccc3c(c2)CCN3C(C)=O)cc1 (stereo unspecified),0,0,0,0,0,0
COc1ccc(-n2ccn(CC(=O)Nc3ccccc3C(F)(F)F)c(=O)c2=O)cc1OC,-,0,0,0,0,0
CC(C)(C)c1ccc(C(=O)Nc2cccc(S(=O)(=O)NC3=NCCC3)c2)cc1,?,0,12µM,0,?,0
COc1cc(/C=N/NC(=S)NCCc2ccccc2)cc(OC)c1OC,0,-,16µM,?,26µM,0
CC(C)CN(C(=O)COC(=O)c1cc2ccccc2cc1O)c1c(N)n(Cc2ccccc2)c(=O)[nH]c1=O,-54,-,?,0,?,0
O=C(Nc1cc(Cl)cc(Cl)c1)c1cc(S(=O)(=O)N2CCc3ccccc3C2)ccc1F,-,0,?,0,?,0
CCOC(=O)c1c(C)n(C)c2ccc(OCC(O)CNC(CC)CO)cc12 (stereo unspecified),?,0,0,0,0,0
CCCn1c(SCC(=O)NNC(=O)c2ccc(C)cc2)nnc1C(C)C,0,-,0,0,0,0
Cc1cccc(CC(=O)NC2CC(=O)N(c3ccccc3)C2)c1 (stereo unspecified),-,0,0,0,0,0
CN1CCN2c3ccccc3CC3(C(=O)OC(C)(C)OC3=O)C2C1 (stereo unspecified),-,0,0,0,0,0
CCOC(=O)CNc1nc(C(C)(C)C)nc2c1nnn2Cc1ccccc1,0,-,?,0,?,0
CCSc1ncc(Cl)c(C(=O)Nc2ccc(S(N)(=O)=O)cc2)n1,-59,-,?,0,0,0
CCCc1cc(=O)oc2cc(OCC(=O)NCCc3ccc(S(N)(=O)=O)cc3)ccc12,0,0,0,0,0,0
COc1ccccc1C1CN(c2ccccc2)N=C1c1cccs1 (stereo unspecified),0,7.9µM,?,0,?,0
Cc1cc(C(=O)N2CCC(C)(C(=O)NS(=O)(=O)C3CC3)C2)n(C(C)(C)C)n1 (stereo unspecified),0,-,0,?,0,0
CCCc1ccc2oc(C(=O)N(C)CCn3ccnc3C)c(C)c2c1,0,-,13µM,?,20.6µM,0
CCN(Cc1ccccc1)C(=O)Cn1c(=O)n(-c2cccc(C)c2)c(=O)c2c1c1cc(OC)ccc1n2C,-,0,16.4µM,0,11.6µM,0
CCOC(=O)C1=C(C(=O)OCC)c2ccc(OC)c(OC)c2C1,0,-,18.4µM,0,0,0
C=C1c2ccccc2O[C@H](C(=O)OCC)[C@@H]1CCC(C)C (tested in a mixture with another compound),-,0,-,-,-,-
CCCNC(=O)OC[C@@H]1O[C@H](CCO/N=C(\C)CCC(=O)OC[C@@H]2O[C@H](C#Cc3ccccc3)C=C[C@@H]2Oc2ccc(C)cc2)C=C[C@@H]1Oc1ccc(OC)cc1,-,0[21 µM],-,-,-,-
O=C(CSc1cccc[n+]1[O-])Nc1cc(Cl)ccc1[N+](=O)[O-],0,0,?,0,?,0
O=c1[nH]c(=O)n(Cc2ccccc2)c2nc(-c3ccc(Oc4ccc(F)cc4)c([N+](=O)[O-])c3)n(CCO)c12,0,0,18.4µM,12.6µM,16.4µM,0
Cc1ccc(C)c(CSc2nnc(C)n3c2cc2sccc23)c1,-,0,?,?,?,0
SMILES,IL-1B inflam inh,TDP1 inh,DT40 TDP1 no CPT,TGFb inhibitor,DT40 TDP1 CPT,HepG2 viability
COc1ccc(-c2cccc(NS(=O)(=O)c3cccs3)c2)nn1,-,0,?,0,?,0
c1ccc(NC2=NCCN2CCC2CCCC2)cc1,0,-,0,0,?,0
Cc1ccc(Cl)cc1NC(=O)c1oc2ccc(S(=O)(=O)N3CCC4(CC3)OCCO4)cc2c1C,-,0,0,0,0,0
Cc1ccsc1C=Nc1ccc(O)cc1,-99,0,?,?,?,0
CCN(CC)S(=O)(=O)c1ccc(Cl)c(C(=O)Nc2ccc(Cl)cc2[N+](=O)[O-])c1,?,0,4.6µM,?,5.8µM,0
COc1ccc(C)cc1N(C(=O)c1cccc(F)c1)c1nc2ccccc2s1,0,0,0,0,0,0
C=CCOc1c(Br)cc(/C=C2\SC(=Nc3ccccc3)NC2=O)cc1OC,0,0,21µM,?,?,16µM
Cc1ccccc1NS(=O)(=O)c1ccc2[nH]cc(C(=O)NC(C)c3ccccc3)c(=O)c2c1 (stereo unspecified),-,?,?,?,?,0
CCOC(=O)c1cnc2ccccc2c1NCCc1ccc(OC)c(OC)c1,0,0,10.3µM,?,16.4µM,0
CCCCCNCCCCC,-,0,-,-,-,-
CC(C)C(=O)Nc1ccc(Oc2ccc3c(c2)C(=O)NC3=O)cc1,0,-,0,?,0,0
CC(C)Oc1cccc(C(=O)C2CCCN(Cc3cnn(C(C)C)c3)C2)c1 (stereo unspecified),0,0,?,0,?,0
Cc1cccc(C)c1NC(=O)c1nc(SC(C)C)ncc1Cl,-,0,?,0,18µM,0
C=CCN(CC=C)S(=O)(=O)c1ccc(NC(=S)NC(=O)c2ccco2)cc1,0,0,18.4µM,0,?,0
CCc1ccc(/C=C2\SC(=S)N(CCCC(=O)N3CCN(C)CC3)C2=O)cc1,-55,-,?,?,?,0
CCOC(=O)C1=C(CN2CCN(C(=O)c3ccco3)CC2)NC(=O)NC1c1ccc(F)cc1 (stereo unspecified),0,0,0,0,0,0
CC1(C(=O)N2Cc3ccccc3C2)CCN1C(=O)Cc1ccccc1 (stereo unspecified),0,-,?,0,?,0
C[C@H]1CN(C2CCCCC2)C(=O)[C@@H]1CC(=O)NCc1ccccc1,0,-,?,?,?,0
O=C(CN1CCN(c2ccccc2)CC1)Nc1ccncc1,0,-,18.4µM,0,?,0
Cc1ccc(Nc2nnc(-c3ccc(C)c(S(=O)(=O)N4CCN(C)CC4)c3)c3ccccc23)c(C)c1,-,-,6.5µM,0,7.3µM,0
CN1CCN(CCNC(=O)c2cc3c(=O)n(C)c4ccccc4c3n2C)CC1,?,0,0,0,0,0
Cc1sc2ncnc(SCC(=O)Nc3nc(-c4ccc(F)c(F)c4)cs3)c2c1C,0,0,21µM,0,0,0
COc1ccc(NC(=O)c2oc3c(c2C)-c2nn(Cc4c(F)cccc4Cl)cc2CC3)c(OC)c1,-,0,?,0,?,0
Cc1ccc(-c2cc(C(=O)N3CCN(c4ncccn4)CC3)c3cc(Br)ccc3n2)o1,0,0,8.2µM,0,4.1µM,0
CCC(C)(C)C1CCC(NC(=O)N2CCN(c3ccccc3O)CC2)CC1 (stereo unspecified),0,-,?,0,0,0
